# Test results: PubChem BioAssay (NCI)
# The panel holds about 83,000 compounds, 20% with a hit somewhere; the sample as a whole holds those more often.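 Percent growth is the endpoint: 0 to 100 indicates growth inhibition (40 means 60% inhibition), 0 means no net growth, and negative values indicate cell death.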 A number with no mark means an inactive call. The source made the active and inactive calls. The calls were made as follows: active = growth percent below 10; inactive = the rest.
# Legend:
# Assay in all cases: NCI-60 one-dose screen, 48 h (100 = growth as untreated, 0 = no growth, -100 = all killed)
# K-562 leukemia = settings: 10 µM unless noted
# MALME-3M melanoma = settings: 10 µM unless noted
# MDA-MB-231 breast = settings: 10 µM unless noted
# RXF 393 renal = settings: 10 µM unless noted
# SF-268 CNS = settings: 10 µM unless noted
# SF-295 CNS = settings: 10 µM unless noted
# SF-539 CNS = settings: 10 µM unless noted
# UACC-257 melanoma = settings: 10 µM unless noted
# M14 melanoma = settings: 10 µM unless noted
# HCT-15 colon = settings: 10 µM unless noted
# HT29 colon = settings: 10 µM unless noted
# SNB-75 CNS = settings: 10 µM unless noted
# SNB-19 CNS = settings: 10 µM unless noted
# U251 CNS = settings: 10 µM unless noted
# PC-3 prostate = settings: 10 µM unless noted
# SK-MEL-5 melanoma = settings: 10 µM unless noted
# UACC-62 melanoma = settings: 10 µM unless noted
# LOX IMVI melanoma = settings: 10 µM unless noted
# SK-MEL-28 melanoma = settings: 10 µM
# SK-MEL-2 melanoma = settings: 10 µM unless noted
SMILES,growth (K-562 leukemia),growth (MALME-3M melanoma),growth (MDA-MB-231 breast),growth (RXF 393 renal),growth (SF-268 CNS),growth (SF-295 CNS),growth (SF-539 CNS),growth (UACC-257 melanoma),growth (M14 melanoma),growth (HCT-15 colon),growth (HT29 colon),growth (SNB-75 CNS),growth (SNB-19 CNS),growth (U251 CNS),growth (PC-3 prostate),growth (SK-MEL-5 melanoma),growth (UACC-62 melanoma),growth (LOX IMVI melanoma),growth (SK-MEL-28 melanoma),growth (SK-MEL-2 melanoma)
C#CCn1cc(C=C2C(=O)NC(=O)NC2=O)c2cc(Cl)ccc21,82.6%,98.4%,86.2%,72.3%,81.1%,92.6%,82.5%,94.6%,85.1%,82.8%,116%,92.9%,78.8%,82.1%,92%,81.9%,65.3%,73.2%,106%,98.1%
CCCCCCCCCCCCCCn1cc(C2=C(c3coc4ccc(OC)cc34)C(=O)NC2=O)c2ccccc21,121%,107%,111%,108%,98.8%,97.2%,103%,96.8%,98.7%,88.1%,77.1%,80.6%,101%,97.9%,109%,107%,95.9%,101%,101%,104%
O=C1c2ccc3c4c(ccc(c24)C(=O)N1CCCCO)C(=O)N(CCCCO)C3=O,4.34% (active),-7.29% (active),64.6%,15.1%,81.3%,46.8%,68.3%,-61% (active),23.2%,48.5%,10.9%,54.2%,91.4%,72.3%,63%,78.4%,79.6%,59.9%,15.6%,58.1%
O=c1c2cc(F)ccc2sc2c(Nc3ccncc3)nc3ccccc3c12,-47.1% (active),22%,-89.7% (active),-42% (active),-10.4% (active),101%,70.8%,113%,-27.2% (active),-70.5% (active),-58.1% (active),56.5%,25.5%,-33% (active),-10.7% (active),75%,66.7%,-66.7% (active),87.7%,99.5%
O=C(Nc1ccc(N2CCNCC2)cc1)c1[nH]ncc1Nc1ncnc2sc3c(c12)CCC3,-62.7% (active),-75.9% (active),-84.9% (active),-90.8% (active),-72.3% (active),-77.2% (active),-98.8% (active),26%,-91.1% (active),-85.7% (active),-67.3% (active),-99.5% (active),-99.5% (active),-96.5% (active),-83.6% (active),-97.4% (active),-85.1% (active),-91.4% (active),-84.7% (active),4.15% (active)
NS(=O)(=O)c1ccc(CCN=C=S)cc1,5.24% (active),40.9%,15.6%,-36.3% (active),53.3%,105%,37.2%,24.7%,12.6%,0.368% (active),14.7%,29.1%,73.5%,27.6%,47%,74.7%,68.5%,-27.9% (active),55%,63%
O=c1oc2ccc(Br)cc2c(=O)n1-c1ccc(Br)cc1F,8.3% (active),-28.4% (active),-27.2% (active),-11.5% (active),12%,-73.6% (active),-3.2% (active),-15.1% (active),-12.4% (active),2.53% (active),34.8%,-42.4% (active),16.9%,-5.99% (active),-4.81% (active),-84.8% (active),-40.7% (active),2.66% (active),-22.6% (active),-18% (active)
COc1ccc(Cn2c(Br)c3c(c2-c2cc(OC)c(OC)c(OC)c2)CCc2sc(NC(C)=O)nc2-3)cc1,15.4%,-6.05% (active),62.6%,32.3%,37.1%,3.53% (active),23.1%,48%,47.9%,51.9%,33.7%,25.3%,41%,39.2%,43.7%,16.6%,29.7%,33.3%,39.2%,55.6%
S=C1CCCC(=S)N1,104%,106%,113%,104%,99.1%,104%,100%,94.6%,105%,101%,103%,99%,103%,101%,103%,107%,96%,96.8%,106%,102%
O=c1oc2ccc(Cl)cc2c(=O)n1-c1ccc(I)cc1F,7.73% (active),-29.2% (active),-20.5% (active),-5.52% (active),8.08% (active),-57.8% (active),2.55% (active),-16.9% (active),2.42% (active),3.56% (active),33.6%,-28.4% (active),18.6%,-1.68% (active),1.89% (active),-81.5% (active),-28.8% (active),0.538% (active),0.51% (active),-24.3% (active)
Cc1nc2ccccc2c(/C=C/c2ccccc2)c1C(=O)/C=C/c1ccc(Cl)cc1,5.19% (active),40.8%,8.28% (active),-28.2% (active),44.6%,29%,26.6%,29.9%,17.1%,-13.2% (active),-8.66% (active),57.8%,13.6%,-33.2% (active),33.9%,32.4%,34.9%,-90.3% (active),19.2%,14.7%
CNCCNc1nc2ccccc2c2c(=O)c3cccc(OC)c3sc12,-39% (active),59.6%,13.8%,41.5%,37.8%,52.6%,34.9%,64%,-71.3% (active),-39.9% (active),-17.5% (active),26.2%,42%,-45.2% (active),26.1%,57.9%,44.4%,12.2%,62.3%,73.1%
CCN1C(=O)N(CC)C2C1NC(=S)N2/N=C/C=C/c1ccccc1OC (stereo not given),9.29% (active),55.1%,13.3%,35.3%,26.7%,11.1%,-8.21% (active),71.9%,7.43% (active),9.07% (active),2.77% (active),44.8%,26.5%,20.8%,25.2%,-40.7% (active),25.8%,21.1%,56.7%,32.6%
O=c1cc(-c2ccccc2)oc2cc(OCc3cn(Cc4ccc(F)cc4)nn3)cc(OCc3cn(Cc4ccc(F)cc4)nn3)c12,45.5%,15.2%,9.1% (active),-8.05% (active),21.8%,38.9%,-10.5% (active),46.4%,56.8%,73.5%,35.1%,6.29% (active),12.1%,10.5%,36%,17.1%,30%,34.8%,29.9%,48.8%
COc1cc(NC(=O)CCSc2nc3ccccc3c(=O)n2CCc2ccccn2)cc(OC)c1OC,94.8%,59%,80.2%,75.2%,80.8%,88.4%,73.7%,93.2%,103%,96.4%,102%,8.5% (active),98.6%,85.1%,81.6%,87.8%,84%,94.8%,83.3%,92.4%
CCN1C(=O)N(CC)C2Nn3c(s/c(=C4\C(=O)N(C(C)C)c5ccccc54)c3=O)=NC21 (stereo not given),13.8%,71.4%,24%,44.5%,51.8%,19%,11.5%,28.9%,21.9%,22.3%,11.6%,60.2%,46.4%,28.1%,26.3%,41.4%,36.4%,40.6%,55.1%,72.9%
